In PubChem BioAssay (Tox21):
Inconclusive results are not listed. Calls of active or inactive are those of the source. Calls come from the whole dose curve; as a rule, active = well fitted curve in the direction sought with a large enough effect in the repeat runs; inconclusive = weak or mixed curves; inactive = no such curve, though single readings can be large; an effect the other way counts as inactive or inconclusive.

What was measured:
[1] = A CellTox Green Cytotoxicity Assay to monitor cytotoxicity in HEK293 cells - 40 hour (AID 1224871); note: nearly all actives have a fitted effect of over 45% in size
Method in brief: (§1)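 Cells (HEK293, 600/well) and dye reagent are dispensed together. After 5 h at 37 C, 23 nL compound is pinned in. Plates stay at 37 C for 40 h with fluorescence read at 0h, 8h, 16h, 24h, 32h and 40h.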

[2] = qHTS RealTime-Glo MT Cell Viability Assay in HEK293 cells - 16 hour (AID 1224872); note: top concentration of the series differs between compounds; nearly all actives have a fitted effect of over 50% in size
Method in brief: (§2)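 Reads taken at 0, 8, 16, 24, 32 and 40 h from the same wells. HEK293 cells (600/well) carried RealTime-Glo reagents from seeding, with compound added after a 5 h settle at 37 C.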

[3] = qHTS RealTime-Glo MT Cell Viability Assay in HepG2 cells - 8 hour (AID 1224873); note: nearly all actives have a fitted effect of over 55% in size
Method in brief: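 HepG2 cells (600/well) mixed with RealTime-Glo MT reagent, settled 5 h at 37 C/5% CO2 before compound addition. Nonlytic NanoLuc luminescence from viable-cell prosubstrate reduction read repeatedly during 40 h treatment at 37 C.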

[4] = qHTS RealTime-Glo MT Cell Viability Assay in HEK293 cells - 40 hour (AID 1224874); conditions: RealTime-Glo luminescence; max response: active compounds read low; note: nearly all actives have a fitted effect of over 50% in size
Method in brief: (§3)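 Real-time viability in HEK293: signal arises when living cells convert a prosubstrate for NanoLuc in the medium, so luminescence tracks viable cell number. Compound (23 nL, DMSO) added 5 h post-seeding; kinetic reads at 0–40 h, 37 C.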

[5] = A CellTox Green Cytotoxicity Assay to monitor cytotoxicity in HEK293 cells - 24 hour (AID 1224875); note: series mostly up to about 77 µM; nearly all actives have a fitted effect of over 45% in size
Method in brief: as §1

[6] = A CellTox Green Cytotoxicity Assay to monitor cytotoxicity in HepG2 cells - 16 hour (AID 1224876); note: nearly all actives have a fitted effect of over 45% in size
Method in brief: (§4)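 Cells and non-lytic dye reagent are dispensed together (600 HepG2 cells/well) and incubated 5 h before DMSO compound transfer. Kinetic fluorescence is then recorded in the same wells during 40 h at 37 C.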

[7] = qHTS RealTime-Glo MT Cell Viability Assay in HepG2 cells - 32 hour (AID 1224877); note: nearly all actives have a fitted effect of over 55% in size
Method in brief: (§5)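 HepG2 suspension premixed with RealTime-Glo reagents is plated at 600 cells per well and left 5 h at 37 C/5% CO2. Compounds in DMSO then go in, and bioluminescence reflecting viable cell number is recorded over 40 h.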

[8] = A CellTox Green Cytotoxicity Assay to monitor cytotoxicity in HepG2 cells - 24 hour (AID 1224878); note: nearly all actives have a fitted effect of over 45% in size
Method in brief: as §4

[9] = A CellTox Green Cytotoxicity Assay to monitor cytotoxicity in HepG2 cells - 40 hour (AID 1224879); note: nearly all actives have a fitted effect of over 40% in size
Method in brief: as §4

[10] = qHTS RealTime-Glo MT Cell Viability Assay in HEK293 cells - 0 hour (AID 1224880)
Method in brief: as §3

[11] = A CellTox Green Cytotoxicity Assay to monitor cytotoxicity in HEK293 cells - 32 hour (AID 1224881); note: nearly all actives have a fitted effect of over 40% in size
Method in brief: as §1

[12] = A CellTox Green Cytotoxicity Assay to monitor cytotoxicity in HepG2 cells - 0 hour (AID 1224882); note: nearly all actives have a fitted effect of over 35% in size
Method in brief: as §4

[13] = A CellTox Green Cytotoxicity Assay to monitor cytotoxicity in HepG2 cells - 32 hour (AID 1224883); note: nearly all actives have a fitted effect of over 50% in size
Method in brief: as §4

[14] = A CellTox Green Cytotoxicity Assay to monitor cytotoxicity in HEK293 cells - 8 hour (AID 1224884); note: nearly all actives have a fitted effect of over 35% in size
Method in brief: as §1

[15] = qHTS RealTime-Glo MT Cell Viability Assay in HepG2 cells - 16 hour (AID 1224885); note: nearly all actives have a fitted effect of over 50% in size
Method in brief: as §5

[16] = qHTS RealTime-Glo MT Cell Viability Assay in HEK293 cells - 24 hour (AID 1224886)
Method in brief: as §2

[17] = qHTS RealTime-Glo MT Cell Viability Assay in HEK293 cells - 8 hour (AID 1224887)
Method in brief: as §3

[18] = A CellTox Green Cytotoxicity Assay to monitor cytotoxicity in HEK293 cells - 16 hour (AID 1224888); note: nearly all actives have a fitted effect of over 35% in size
Method in brief: as §1

[19] = A CellTox Green Cytotoxicity Assay to monitor cytotoxicity in HepG2 cells - 8 hour (AID 1224890); note: nearly all actives have a fitted effect of over 45% in size
Method in brief: as §4

[20] = qHTS RealTime-Glo MT Cell Viability Assay in HepG2 cells - 0 hour (AID 1224889); note: nearly all actives have a fitted effect of over 50% in size
Method in brief: as §5
% is set by controls: 0 for no effect and ±100 for the full control effect.

OCCCCCO
inactive: Potency [1] | Potency [2] | outcome [3] | max response [4] 4.41% | outcome [5] | outcome [6] | Potency [7] | outcome [8] | Potency [9] | Potency [10] | outcome [11] | Potency [12] | Potency [13] | outcome [14] | outcome [15] | Potency [16] | Potency [17] | outcome [18] | outcome [19]

CCCCOCCOC(=O)COc1cc(Cl)c(Cl)cc1Cl
inactive: Potency [1] | Potency [2] | outcome [3] | max response [4] 4.7% | outcome [5] | outcome [6] | Potency [7] | outcome [8] | Potency [9] | Potency [10] | outcome [11] | Potency [12] | Potency [13] | outcome [14] | outcome [15] | Potency [16] | Potency [17] | outcome [18] | Potency [20] | outcome [19]

NS(=O)(=O)Cc1noc2ccccc12
inactive: Potency [1] | Potency [2] | outcome [3] | max response [4] 1.21% | outcome [5] | outcome [6] | Potency [7] | outcome [8] | Potency [9] | Potency [10] | outcome [11] | Potency [12] | Potency [13] | outcome [14] | outcome [15] | Potency [16] | Potency [17] | outcome [18] | Potency [20] | outcome [19]

CCN(C=O)CC
inactive: Potency [1] | Potency [2] | outcome [3] | max response [4] 2.6% | outcome [5] | outcome [6] | Potency [7] | outcome [8] | Potency [9] | Potency [10] | outcome [11] | Potency [12] | Potency [13] | outcome [14] | outcome [15] | Potency [16] | Potency [17] | outcome [18] | Potency [20] | outcome [19]

CC(C)NNC(=O)c1ccncc1
inactive: Potency [1] | Potency [2] | outcome [3] | max response [4] 9.38% | outcome [5] | outcome [6] | Potency [7] | outcome [8] | Potency [9] | Potency [10] | outcome [11] | Potency [12] | Potency [13] | outcome [14] | outcome [15] | Potency [16] | Potency [17] | outcome [18] | Potency [20] | outcome [19]

C[C@H]1[C@H](NC(=O)/C(=N/OC(C)(C)C(=O)O)c2csc(N)n2)C(=O)N1S(=O)(=O)O (stereo in doubt)
inactive: Potency [1] | Potency [2] | outcome [3] | max response [4] 5.51% | outcome [5] | outcome [6] | Potency [7] | outcome [8] | Potency [9] | Potency [10] | outcome [11] | Potency [12] | Potency [13] | outcome [14] | outcome [15] | Potency [16] | Potency [17] | outcome [18] | Potency [20] | outcome [19]

N[C@H](C(=O)O)[C@@H](O)c1ccc(O)c(O)c1
inactive: Potency [1] | Potency [2] | outcome [3] | max response [4] 0.604% | outcome [5] | outcome [6] | Potency [7] | outcome [8] | Potency [9] | Potency [10] | outcome [11] | Potency [12] | Potency [13] | outcome [14] | outcome [15] | Potency [16] | Potency [17] | outcome [18] | Potency [20] | outcome [19]

O=S(=O)(O)c1cc(O)c(O)c(S(=O)(=O)O)c1
inactive: Potency [1] | Potency [2] | outcome [3] | max response [4] 0.173% | outcome [5] | outcome [6] | Potency [7] | outcome [8] | Potency [9] | Potency [10] | outcome [11] | Potency [12] | Potency [13] | outcome [14] | outcome [15] | Potency [16] | Potency [17] | outcome [18] | Potency [20] | outcome [19]

Cc1ncc(COP(=O)(O)O)c(C=O)c1O
inactive: Potency [1] | Potency [2] | outcome [3] | max response [4] -0.601% | outcome [5] | outcome [6] | Potency [7] | outcome [8] | Potency [9] | Potency [10] | outcome [11] | Potency [12] | Potency [13] | outcome [14] | outcome [15] | Potency [16] | Potency [17] | outcome [18] | Potency [20] | outcome [19]

CN1C(C)(C)CC(O)CC1(C)C
inactive: Potency [1] | Potency [2] | outcome [3] | max response [4] 2.49% | outcome [5] | outcome [6] | Potency [7] | outcome [8] | Potency [9] | Potency [10] | outcome [11] | Potency [12] | Potency [13] | outcome [14] | outcome [15] | Potency [16] | Potency [17] | outcome [18] | Potency [20] | outcome [19]

CCN1C=CN(C)C1C (centres undefined)
inactive: Potency [1] | Potency [2] | outcome [3] | max response [4] 0.14% | outcome [5] | outcome [6] | Potency [7] | outcome [8] | Potency [9] | Potency [10] | outcome [11] | Potency [12] | Potency [13] | outcome [14] | outcome [15] | Potency [16] | Potency [17] | outcome [18] | Potency [20] | outcome [19]

O=C(O)CC(C(=O)O)S(=O)(=O)O (centres undefined)
inactive: Potency [1] | Potency [2] | outcome [3] | max response [4] 5.69% | outcome [5] | outcome [6] | Potency [7] | outcome [8] | Potency [9] | Potency [10] | outcome [11] | Potency [12] | Potency [13] | outcome [14] | outcome [15] | Potency [16] | Potency [17] | outcome [18] | Potency [20] | outcome [19]

CCCCCCC1CCC(=O)O1 (centres undefined)
inactive: Potency [1] | Potency [2] | outcome [3] | max response [4] 4.76% | outcome [5] | outcome [6] | Potency [7] | outcome [8] | Potency [9] | Potency [10] | outcome [11] | Potency [12] | Potency [13] | outcome [14] | outcome [15] | Potency [16] | Potency [17] | outcome [18] | Potency [20] | outcome [19]
